# Assay results as given in PubChem BioAssay (NCATS).
# Inconclusive results are not listed. A call without a number means that no potency is given here. Activity calls are given as the source filed them. The call rests on the fitted dose curve; in most records, active means well fitted curve in the direction sought with a large enough effect; inconclusive means small, poorly fitted or top-dose-only effect, or another doubt; inactive means no such curve, though single readings can be large; an effect the other way counts as inactive or inconclusive.
# Columns and labels:
# [1] = S16 Schwann cell viability assay (CellTiter-Glo assay) (AID 624031); conditions: S16 rat Schwann cells viability, 24 h; series mostly up to 57.5 µM;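 further: cellular ATP luminescence as a viability measure; nearly all actives have a fitted effect of over 70% in size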
# Method in brief: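 Luminescent ATP read-out (CellTiter-Glo) after 24 h compound exposure of native S16 rat Schwann cells at 37 °C. Signals were normalized between cell-free wells and DMSO-treated cells, set as 0% activity.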
# 3D7 = experiment: qHTS profiling for inhibitors of Plasmodium falciparum proliferation (AID 504749); further: nearly all actives have a fitted effect of over 60% in size; further: potency means the concentration at half of the fitted maximal effect; conditions: P. falciparum in erythrocytes, SYBR Green DNA, 72 h; series mostly up to 28.7 µM
# Method in brief: (§1)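 P. falciparum-infected erythrocytes (0.3% parasitemia, 2.5% hematocrit final) were exposed to compounds for 72 h at 37 C in 5% CO2, then lysed with SYBR Green buffer overnight at room temperature; parasite DNA fluorescence was normalized to artemisinin and DMSO controls.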
# ATS95 = experiment: as above; conditions: P. falciparum in erythrocytes, SYBR Green DNA, 72 h; series mostly up to 28.7 µM
# Method in brief: as §1
# C2A = experiment: as above; conditions: P. falciparum in erythrocytes, SYBR Green DNA, 72 h; series mostly up to 28.7 µM
# Method in brief: as §1
# CP194 = experiment: as above; conditions: P. falciparum in erythrocytes, SYBR Green DNA, 72 h; series mostly up to 28.7 µM
# Method in brief: as §1
# CP201 = experiment: as above; conditions: P. falciparum in erythrocytes, SYBR Green DNA, 72 h; series mostly up to 28.7 µM
# Method in brief: as §1
# CP203 = experiment: as above; conditions: P. falciparum in erythrocytes, SYBR Green DNA, 72 h; series mostly up to 28.7 µM
# Method in brief: as §1
# CP262 = experiment: as above; conditions: P. falciparum in erythrocytes, SYBR Green DNA, 72 h; series mostly up to 28.7 µM
# Method in brief: as §1
# CP269 = experiment: as above; conditions: P. falciparum in erythrocytes, SYBR Green DNA, 72 h; series mostly up to 28.7 µM
# Method in brief: as §1
# CP291 = experiment: as above; conditions: P. falciparum in erythrocytes, SYBR Green DNA, 72 h; series mostly up to 28.7 µM
# Method in brief: as §1
# Dd2 = experiment: as above; conditions: P. falciparum in erythrocytes, SYBR Green DNA, 72 h; series mostly up to 28.7 µM
# Method in brief: as §1
# ECU = experiment: as above; conditions: P. falciparum in erythrocytes, SYBR Green DNA, 72 h; series mostly up to 28.7 µM
# Method in brief: as §1
# HB3 = experiment: as above; conditions: P. falciparum in erythrocytes, SYBR Green DNA, 72 h; series mostly up to 28.7 µM
# Method in brief: as §1
# ATS189 = experiment: as above; conditions: P. falciparum in erythrocytes, SYBR Green DNA, 72 h; series mostly up to 28.7 µM
# Method in brief: as §1
# CP217 = experiment: as above; conditions: P. falciparum in erythrocytes, SYBR Green DNA, 72 h; series mostly up to 28.7 µM
# Method in brief: as §1
# CP250 = experiment: as above; conditions: P. falciparum in erythrocytes, SYBR Green DNA, 72 h; series mostly up to 12.8 µM
# Method in brief: as §1
# CP252 = experiment: as above; conditions: P. falciparum in erythrocytes, SYBR Green DNA, 72 h; series mostly up to 12.8 µM
# Method in brief: as §1
# CP256 = experiment: as above; conditions: P. falciparum in erythrocytes, SYBR Green DNA, 72 h; series mostly up to 28.7 µM
# Method in brief: as §1
# DFO2036 = experiment: as above; conditions: P. falciparum in erythrocytes, SYBR Green DNA, 72 h; series mostly up to 28.7 µM
# Method in brief: as §1
# N140 = experiment: as above; conditions: P. falciparum in erythrocytes, SYBR Green DNA, 72 h; series mostly up to 28.7 µM
# Method in brief: as §1
Compound,Potency [1],Potency (3D7),Potency (ATS95),Potency (C2A),Potency (CP194),Potency (CP201),Potency (CP203),Potency (CP262),Potency (CP269),Potency (CP291),Potency (Dd2),Potency (ECU),Potency (HB3),Potency (ATS189),Potency (CP217),Potency (CP250),Potency (CP252),Potency (CP256),Potency (DFO2036),Potency (N140)
CC1=C2[C@@H]3OC(=O)[C@@H](C)[C@@H]3CC[C@]2(C)C=CC1=O,inactive,inactive,inactive,inactive,inactive,inactive,inactive,inactive,inactive,inactive,inactive,inactive,inactive,–,–,–,–,–,–,–
CC(C)N(CC[C@@](C(N)=O)(c1ccccc1)c1ccccn1)C(C)C,inactive,inactive,inactive,inactive,inactive,inactive,inactive,inactive,inactive,inactive,inactive,inactive,inactive,inactive,inactive,inactive,inactive,inactive,inactive,inactive
COc1cc2c(cc1OC)[C@@]13CCN4CC5=CCOC6CC(=O)N2C1[C@H]6[C@@H]5C[C@@H]43 (some centres not stated),inactive,inactive,inactive,inactive,inactive,inactive,inactive,inactive,inactive,inactive,inactive,inactive,inactive,inactive,inactive,inactive,inactive,inactive,inactive,inactive
CNC[C@H](O)c1ccc(O)cc1,inactive,inactive,inactive,inactive,inactive,inactive,inactive,inactive,inactive,inactive,inactive,inactive,inactive,inactive,inactive,inactive,inactive,inactive,inactive,inactive
CCC(C)C1O[C@]2(C=CC1C)CC1CC(C/C=C(\C)[C@H](OC3CC(OC)C(O[C@H]4CC(OC)[C@@H](O)C(C)O4)C(C)O3)[C@@H](C)/C=C/C=C3\COC4C(O)C(C)=C[C@H](C(=O)O1)[C@@]34O)O2 (some centres not stated),inactive,11.2 µM (active),10 µM (active),12.6 µM (active),12 µM (active),16.9 µM (active),13.5 µM (active),inactive,15.1 µM (active),10.7 µM (active),11.2 µM (active),8.91 µM (active),–,11.2 µM (active),10 µM (active),11.2 µM (active),11.2 µM (active),6.31 µM (active),11.2 µM (active),10 µM (active)
CC(=O)O[C@H]1CC[C@@]2(C)C(=CC[C@@H]3[C@H]2CC[C@]2(C)C(=O)CC[C@H]32)C1,inactive,inactive,inactive,inactive,inactive,inactive,inactive,inactive,inactive,inactive,inactive,inactive,inactive,inactive,inactive,inactive,inactive,inactive,inactive,inactive
O=C1C=C2C=CC3C[C@@]2(O1)C1CCCCN31 (some centres not stated),inactive,12.6 µM (active),10 µM (active),12.6 µM (active),–,–,–,13.5 µM (active),15.1 µM (active),–,11.2 µM (active),11.2 µM (active),11.2 µM (active),11.2 µM (active),8.91 µM (active),12.6 µM (active),11.2 µM (active),11.2 µM (active),12.6 µM (active),12.6 µM (active)
CN[C@@H](C)[C@H]1CC[C@@H](N)[C@@H](O[C@@H]2[C@@H](O)[C@@H](O[C@H]3OC[C@@](C)(O)[C@@H](NC)[C@@H]3O)[C@H](N)C[C@@H]2N)O1 (tested in a mixture with another compound),inactive,inactive,inactive,inactive,inactive,inactive,inactive,inactive,inactive,inactive,inactive,inactive,inactive,inactive,inactive,inactive,inactive,inactive,inactive,inactive
O=c1ccc2cc(O[C@H]3O[C@@H](CO)[C@@H](O)[C@@H](O)[C@@H]3O)c(O)cc2o1,inactive,–,inactive,inactive,inactive,inactive,inactive,inactive,inactive,inactive,inactive,inactive,inactive,inactive,inactive,inactive,inactive,inactive,inactive,inactive
CC([C@H](O)c1ccccc1)N(C)C (some centres not stated),inactive,inactive,inactive,inactive,inactive,inactive,inactive,inactive,inactive,inactive,–,inactive,inactive,inactive,inactive,inactive,inactive,inactive,inactive,inactive
CNc1ccc(C(=O)CC(O)CCC(C)C2OC(=O)CC(O)CC(=O)CC(O)CC(O)CC(O)CC(O)CC3(O)CC(O)C(C(=O)OC)C(CC(O[C@@H]4OC(C)C(O)C(N)C4O)/C=C/C=C/C=C/C=C/C=C/C=C/C=C/C2C)O3)cc1 (some centres not stated),–,inactive,inactive,inactive,inactive,inactive,inactive,inactive,inactive,inactive,inactive,inactive,inactive,inactive,inactive,inactive,inactive,inactive,inactive,inactive
CC[C@@H]1[C@@H]2C[C@H]3[C@H]4N(C)c5ccccc5[C@@]45C[C@@H]([C@@H]2[C@@H]5O)N3[C@H]1O,inactive,inactive,inactive,inactive,inactive,inactive,inactive,inactive,inactive,inactive,inactive,inactive,inactive,inactive,inactive,inactive,inactive,inactive,inactive,inactive
Clc1ccc([C@@H](OCCN2CCCCC2)c2ccccc2)cc1,–,inactive,–,inactive,–,inactive,–,inactive,–,inactive,4.47 µM (active),–,7.94 µM (active),3.16 µM (active),inactive,inactive,inactive,inactive,inactive,3.98 µM (active)
C[C@@H]1O[C@H](O[C@@H]2C=C3CC[C@H]4[C@@H](CC[C@]5(C)[C@@H](c6ccc(=O)oc6)CC[C@]45O)[C@@]3(C)CC2)[C@@H](O)[C@H](O)[C@@H]1O,inactive,inactive,inactive,inactive,inactive,inactive,inactive,–,inactive,inactive,inactive,inactive,inactive,inactive,inactive,inactive,inactive,inactive,inactive,inactive
COc1cc(N)c(Cl)cc1C(=O)N[C@@H]1CN2CCC1CC2,inactive,inactive,inactive,inactive,inactive,inactive,inactive,inactive,inactive,inactive,inactive,inactive,inactive,inactive,inactive,inactive,inactive,inactive,inactive,inactive
CC[C@@]1(c2ccc(N)cc2)CCC(=O)NC1=O,inactive,inactive,inactive,inactive,inactive,inactive,inactive,inactive,inactive,inactive,inactive,inactive,inactive,inactive,inactive,inactive,inactive,inactive,inactive,inactive
C=CC1CN2CCC1CC2C(OC(=O)OCC)c1ccnc2ccc(OC)cc12 (configuration not stated),inactive,2.51 µM (active),3.98 µM (active),–,6.01 µM (active),–,8.49 µM (active),6.01 µM (active),9.53 µM (active),12 µM (active),5.01 µM (active),3.98 µM (active),6.31 µM (active),5.62 µM (active),7.94 µM (active),12.6 µM (active),8.91 µM (active),11.2 µM (active),6.31 µM (active),11.2 µM (active)
CC(C)CC(CN)CC(=O)O (configuration not stated),inactive,–,–,–,–,–,–,–,–,–,–,–,–,–,–,–,–,–,–,–
CNC(C)[C@@H](O)c1ccccc1 (some centres not stated),inactive,inactive,inactive,inactive,inactive,inactive,inactive,inactive,inactive,inactive,inactive,inactive,inactive,inactive,inactive,inactive,inactive,inactive,inactive,inactive
